# Compounds with a hit are over-represented: about 12% of the library has one in this group of screens.
# HP1b chromo inh: HTS for Inhibitors of HP1-beta Chromodomain Interactions with Methylated Histone Tails. AID 540317, 2011. AlphaScreen HP1-beta / biotin-H3K9me3 peptide binding. Potency, µM (top dose mostly 114 µM), for the others: top-dose activity change, negative = inhibition, most hits filed as inhibitors. Chromobox protein homolog 1 (Homo sapiens), P83916. actives 0.56% (n = 390,000); further: nearly all actives have a fitted effect of over 70% in size
#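 Compound inhibition of the preformed complex between 50 nM HP1-beta and 50 nM biotinylated H3K9me3 peptide was read by AlphaScreen. Buffer was PBS pH 7.4 with 0.01% Tween-20. Incubations ran 30 min at room temperature, with 10 ug/mL donor/acceptor beads.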
# JMJD2A Tudor: qHTS Assay for Inhibitors of JMJD2A-Tudor Domain | Lysine-specific demethylase 4A (Homo sapiens), O75164 | AlphaScreen JMJD2A-Tudor / H3K4me3 peptide binding | Potency, µM (doses to about 114 µM), for inactives: at the highest dose activity change, negative = inhibition, usual class: inhibitors | actives 4.4% (n = 390,000) | AID 504339, 2011; further: on the % scale 0 is the no-effect control and ±100 the full control effect; nearly all actives have a fitted effect of over 50% in size
# BAZ2B inh: qHTS Assay for Inhibitors of BAZ2B; Potency, µM (series often up to 114 µM), for inactives: at the highest dose activity change, negative = inhibition, usual class: inhibitors; actives 4.4% (n = 360,000); Bromodomain adjacent to zinc finger domain protein 2B (Homo sapiens), Q9UIF8; AlphaScreen BAZ2B-H3K14Ac peptide displacement; further: on the % scale 0 is the no-effect control and ±100 the full control effect; nearly all actives have a fitted effect of over 60% in size
# Target sequence (Q9UIF8 whole entry, looked up, the tested form may be a part): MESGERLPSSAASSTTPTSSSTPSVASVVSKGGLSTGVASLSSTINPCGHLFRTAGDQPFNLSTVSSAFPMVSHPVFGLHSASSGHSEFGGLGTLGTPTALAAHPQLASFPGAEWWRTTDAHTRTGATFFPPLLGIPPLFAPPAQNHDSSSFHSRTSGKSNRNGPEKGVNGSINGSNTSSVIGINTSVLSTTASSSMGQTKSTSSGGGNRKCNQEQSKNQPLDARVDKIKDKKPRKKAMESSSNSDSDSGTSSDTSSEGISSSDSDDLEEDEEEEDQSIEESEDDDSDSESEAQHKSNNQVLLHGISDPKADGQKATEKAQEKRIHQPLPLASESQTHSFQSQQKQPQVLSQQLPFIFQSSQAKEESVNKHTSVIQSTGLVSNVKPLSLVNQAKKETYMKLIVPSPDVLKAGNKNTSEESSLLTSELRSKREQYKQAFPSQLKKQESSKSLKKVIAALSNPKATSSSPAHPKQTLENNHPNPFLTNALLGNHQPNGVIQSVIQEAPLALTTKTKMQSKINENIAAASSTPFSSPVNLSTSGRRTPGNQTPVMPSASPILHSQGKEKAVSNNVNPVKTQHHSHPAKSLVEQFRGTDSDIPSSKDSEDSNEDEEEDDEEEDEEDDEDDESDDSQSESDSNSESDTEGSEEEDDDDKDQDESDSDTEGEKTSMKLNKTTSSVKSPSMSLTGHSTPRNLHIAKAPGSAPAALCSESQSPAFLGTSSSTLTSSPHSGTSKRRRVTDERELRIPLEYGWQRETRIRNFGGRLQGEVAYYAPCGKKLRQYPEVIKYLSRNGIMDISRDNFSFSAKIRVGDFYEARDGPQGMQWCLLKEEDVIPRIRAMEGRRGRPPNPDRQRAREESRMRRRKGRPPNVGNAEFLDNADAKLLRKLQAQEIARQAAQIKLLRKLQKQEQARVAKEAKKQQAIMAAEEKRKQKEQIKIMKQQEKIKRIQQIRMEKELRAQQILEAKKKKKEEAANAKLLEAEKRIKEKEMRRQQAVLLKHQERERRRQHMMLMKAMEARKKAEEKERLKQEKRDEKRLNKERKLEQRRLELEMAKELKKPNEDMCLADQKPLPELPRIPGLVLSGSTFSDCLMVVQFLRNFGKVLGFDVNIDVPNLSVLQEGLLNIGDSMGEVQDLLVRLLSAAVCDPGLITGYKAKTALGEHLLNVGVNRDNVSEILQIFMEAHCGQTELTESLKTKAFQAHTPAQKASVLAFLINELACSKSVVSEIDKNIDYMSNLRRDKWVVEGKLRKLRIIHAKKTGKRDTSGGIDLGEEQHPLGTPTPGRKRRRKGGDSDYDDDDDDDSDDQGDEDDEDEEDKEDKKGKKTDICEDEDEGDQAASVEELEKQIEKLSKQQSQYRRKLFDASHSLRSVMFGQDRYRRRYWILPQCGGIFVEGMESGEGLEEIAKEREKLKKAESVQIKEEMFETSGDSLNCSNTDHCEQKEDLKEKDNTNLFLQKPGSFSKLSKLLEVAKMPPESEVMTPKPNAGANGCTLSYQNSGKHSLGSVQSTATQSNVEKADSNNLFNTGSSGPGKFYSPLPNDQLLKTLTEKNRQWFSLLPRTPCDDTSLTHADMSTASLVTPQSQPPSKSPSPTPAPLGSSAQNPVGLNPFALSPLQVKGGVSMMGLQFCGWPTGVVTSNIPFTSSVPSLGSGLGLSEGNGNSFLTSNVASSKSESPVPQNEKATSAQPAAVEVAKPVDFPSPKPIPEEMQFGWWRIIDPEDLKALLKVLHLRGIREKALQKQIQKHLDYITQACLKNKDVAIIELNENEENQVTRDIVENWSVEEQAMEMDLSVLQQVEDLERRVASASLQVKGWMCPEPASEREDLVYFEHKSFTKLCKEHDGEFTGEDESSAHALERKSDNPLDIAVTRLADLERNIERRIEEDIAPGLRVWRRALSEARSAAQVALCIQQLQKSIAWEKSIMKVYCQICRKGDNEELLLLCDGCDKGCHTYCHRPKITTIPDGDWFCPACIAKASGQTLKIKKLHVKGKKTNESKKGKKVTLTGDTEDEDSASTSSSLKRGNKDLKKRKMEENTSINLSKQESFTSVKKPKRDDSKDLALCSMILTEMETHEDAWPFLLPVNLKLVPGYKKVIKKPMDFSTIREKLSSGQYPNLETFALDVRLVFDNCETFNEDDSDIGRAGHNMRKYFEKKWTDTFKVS
#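 BAZ2B 50 nM plus b-H3(5-23)K14Ac 50 nM, PBS pH 7.4/0.01% Tween-20, 30 min RT; compound added (max 110 uM), 30 min RT; streptavidin donor/Ni-chelate acceptor beads 10 ug/mL final, 20 min dark; AlphaScreen read.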
# PLK1 PBD block: qHTS for Inhibitors of PLK1-PDB (polo-like kinase 1 - polo-box domain): Primary Screen | Plk1 PBD binding of FITC phosphopeptide, fluorescence polarization | AID 720504, 2013 | actives 2.8% (n = 360,000) | Potency, µM, without a hit: max response, negative = inhibition, hits mostly inhibitors | Serine/threonine-protein kinase PLK1 (Homo sapiens), P53350; further: series mostly up to about 57 µM; on the % scale 0 is the no-effect control and ±100 the full control effect; nearly all actives have a fitted effect of over 65% in size
# G9a inh: qHTS Assay for Inhibitors of Histone Lysine Methyltransferase G9a; Histone-lysine N-methyltransferase EHMT2 (Homo sapiens), Q96KQ7; actives 8.8% (n = 350,000); Potency, µM (doses to about 102 µM), for the others: at the top dose activity, negative = inhibition, actives largely listed as inhibitors; G9a H3K9 monomethylation, AlphaScreen, 2 h; further: on the % scale 0 is the no-effect control and ±100 the full control effect; nearly all actives have a fitted effect of over 75% in size
#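 G9a (20 nM) preincubated 15 min RT with compounds, then 500 nM biotinylated H3K9 peptide and 20 uM SAM added; 2 h RT reaction. Monomethyl-H3K9 product detected by AlphaScreen with anti-H3K9me1 antibody, streptavidin donor and anti-rabbit IgG acceptor beads.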
# Sfp PPTase inh: qHTS Assay for Inhibitors of Bacillus subtilis Sfp phosphopantetheinyl transferase (PPTase); 4'-phosphopantetheinyl transferase ffp (Bacillus subtilis), Q9F4F7; Biochemical Sfp PPTase activity, qHTS; Potency, µM, for the others: largest response in the series, negative = inhibition, usual class: inhibitors; actives 3.5% (n = 310,000); AID 1490, 2009;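 further: the enzyme is Sfp with the accession as filed and its product quenches rhodamine fluorescence; 0% = enzyme reaction without inhibitor and -100% = no enzyme wells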
#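 With Hepes-Na pH 7.6 buffer containing 10 mM MgCl2, Sfp (15 nM) modified BHQ-2-YbbR (12.5 uM) using rhodamine-CoA (5 uM). Two reads 30 minutes apart at 525/598 nm yielded each well's rate.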
# * marks the source's active call; other numbers are inactive results; u = inconclusive; x = not tested or not shown; [ ] = dose if it differs, or a comment. The call rests on the fitted dose curve; in most records, active means well fitted curve in the direction sought with a large enough effect; inconclusive means small, poorly fitted or top-dose-only effect, or another doubt; inactive means no such curve, though single readings can be large; an effect the other way counts as inactive or inconclusive. Potency means the concentration at half of the fitted maximal effect.
SMILES,HP1b chromo inh,JMJD2A Tudor,BAZ2B inh,PLK1 PBD block,G9a inh,Sfp PPTase inh
COCCCNC(=O)N1[C@H](c2cccs2)[C@@H](C)C(=O)[C@@H](C)[C@@H]1c1cccs1,42%,-8%,0%,x,0%[59 µM],x
COc1ccc(OC)c(/C=N/NC(=O)CN2CCSCC2)c1,u,5.6µM*,56µM*,-5%,u,-20%
COc1ccc(C(CNC(=O)c2ccc(S(=O)(=O)Nc3ccccc3OC)cc2)N2CCCC2)cc1 (stereo not drawn),17%,-25%,x,-3%,x,x
O=C(c1ccco1)N1CCN(C(=O)C2CC(=O)N(c3ccc(Cl)cc3)C2)CC1 (stereo not drawn),-31%,-17%,2%,-10%,-45%,0%
Cc1ccc(S(=O)(=O)N(C)c2cccc3cccnc23)cc1,x,-3%,x,x,x,10%
C=Cc1ccc(Cn2c(C(=O)O)c(CNCc3ccc(F)cc3)c3ccc(C)cc32)cc1,4%,-26%,-33%,x,u,x
CC1Nc2ncnc(N3CCN(c4ccccn4)CC3)c2N(Cc2ccccc2)C1=O (stereo not drawn),32%,-31%,-37%,1%,-50%[12.7 µM],x
COc1ccc(NC(=O)Nc2cccs2)cn1,9%,-35%,-37%,-25%,35µM*,56µM*
CC[C@H](C)[C@@H]1NC(=O)c2cc([N+](=O)[O-])cc(F)c2NCCCC[C@@H](C(N)=O)NC(=O)[C@H](CC(N)=O)NC1=O,36%,-20%,-2%,-4%,u,7%
O=C(OC1Cc2c(O)cc(O)cc2OC1c1cc(O)c(O)c(O)c1-c1c(C2Oc3cc(O)cc(O)c3CC2OC(=O)c2cc(O)c(O)c(O)c2)cc(O)c(O)c1O)c1cc(O)c(O)c(O)c1 (stereo not drawn),x,x,x,x,x,45µM*
Cc1ccc2nc(CSc3nnc(-c4ccncc4)n3C)cc(=O)n2c1,39%,-7%,-17%,-13%,40µM*,10%
O=[N+]([O-])c1ccc(Oc2cccc3cccnc23)c([N+](=O)[O-])c1,-24%,-19%,u,u,u,u
CCc1nnc(NC(=O)CN2CCN(Cc3ccccc3C)CC2)s1,23%,-21%,5%,-9%,x,6%
CC(=O)N1CCc2c(sc3c2c(=O)n(-c2ccc(C)cc2)c(=O)n3CC(=O)Nc2ccccc2)C1,18%,-13%,0%,x,5%[59 µM],x
CC(C)CCn1c(SC(C)C#N)nc2ccccc2c1=O (stereo not drawn),54%[57 µM],45%[57.1 µM],x,x,x,x
COc1cc(/C=C/c2nc(C#N)c(N3CCCCC3)o2)cc(OC)c1OC,41%,-2%,-31%,x,-4%[59 µM],x
CCN(CC)CCN(C(=O)c1ccc2ccccc2c1)c1nc2ccc(OC)cc2s1,-10%[57 µM],u,u,-2%,79µM*,-27%
O=C1CSC(c2cn(-c3ccccc3)nc2-c2cc3ccccc3o2)N1Cc1ccccc1 (stereo not drawn),11%,-27%,u,-5%,11%,11%
Cc1cccc(-n2c(C)nc3cc(C(=O)NCc4ccc5c(c4)OCO5)ccc32)c1,4%,-34%,u,-5%,45µM*,-18%
Cc1ccc(C)c(N2N=C(C(=O)Nc3ccccc3N3CCCC3)CCC2=O)c1,50µM*,45µM*,35µM*,-7%,50µM*,-5%
Cc1cccc(NC2=NC3(CCCCC3)N=C(N)N2)c1,14%,-10%,x,-3%,x,x
C/C(=N\NC(=O)c1cc(C2CC2)nc2ccccc12)c1ccc(C)s1,36%,-3%,-10%,2%,40µM*,-8%
N=c1nc(-c2ccccc2)n(-c2ccccc2)s1,u,5.6µM*,x,x,x,x
Cc1ccc2c(c1)NC(=O)C(CC(=O)NCCCN1CCCCC1)O2 (stereo not drawn),28%,-20%,5%,-7%,-26%,0%
CC(=Nc1cccc(C)c1)c1sc2ccccc2c1O,27%,u,-9%,-7%,-22%,-5%
SMILES,HP1b chromo inh,JMJD2A Tudor,BAZ2B inh,PLK1 PBD block,G9a inh,Sfp PPTase inh
O=C(NCc1ccco1)c1ccc(C(=O)NCc2ccco2)s1,-27%,-10%[11.4 µM],-6%,11µM*,6%[12.7 µM],-4%
CCOC(=O)C1CCCN(C(=O)COC(=O)C2=COCCO2)C1 (stereo not drawn),-3%,50µM*,u,-6%,50µM*,-3%
COc1ccc(NC(=O)Cn2c(=O)n(-c3ccc(C)c(C)c3)c(=O)c3c(C)c(C)sc32)cc1,51%,1%,6%,x,-3%[59 µM],x
CCOc1ccc(-c2nn[nH]n2)cc1,14%,50µM*,u,27µM*,-30%[2.33 µM],2%
CC1=CC(c2ccc(Cl)cc2)n2nc(NC(=O)CCC(=O)O)nc2N1 (stereo not drawn),9%,u,50µM*,-28%,20µM*,-22%
O=C(CSc1nc(-c2ccccc2)[nH]c1-c1ccccc1)Nc1ccc2c(c1)OCCO2,-15%,u,u,x,u,x
CCn1c(CNC(=O)c2ccco2)nnc1SCC(=O)Nc1cc(F)ccc1C,-8%,-17%,3%,-1%,19%,7%
O=C(c1nc(-c2ccc(Cl)cc2)n2c1CCCCC2)N1CCN(c2ccc(F)cc2)CC1,u,40µM*,40µM*,x,u,x
c1ccc(-c2nc(NCc3cccnc3)c3oc4ccccc4c3n2)cc1,48%,u,50µM*,-22%,u,-17%
Cc1[nH]nc(SCC(=O)Nc2ccc(C#N)cc2)c1[N+](=O)[O-],22%,-11%,-7%,-4%,35µM*,-21%
CC(=O)[C@H]1[C@@H]2C(=O)N(c3cccc(Cl)c3)C(=O)[C@@H]2[C@H]2c3ccccc3C=CN21,2%,u,u,u,1.4µM*,u
CC(=O)N(CC#CCN(C(C)=O)c1ccccc1)c1ccccc1,x,x,x,-8%,x,x
COc1ccc(Cc2nc3ccc(C(=O)N4CCCCC4CO)cc3o2)cc1OC (stereo not drawn),x,x,x,-2%,x,x
Cc1cc(C)n(-c2ccc(NC(=O)C3CCCCN3C(=O)c3sccc3C)cc2)n1 (stereo not drawn),20%,-15%,-23%,-16%,16%,5%
COc1ccccc1NS(=O)(=O)c1ccc(N/N=C/c2ccccc2OCC(=O)O)c([N+](=O)[O-])c1,u,56µM*,40µM*,-29%,20µM*,-14%
Cc1csc(CNc2ncnc3cc(-c4ccc5c(c4)OCO5)ccc23)n1,x,56µM*,x,x,x,x
COc1ccc(-c2cc(OC(=O)c3ccc(F)cc3)c3c(C)oc(C)c3c(=O)c2)cc1OC,-12%,-36%,u,x,u,x
